These results are taken from PubChem BioAssay AID645 (SRMLSC, 2007).

Out of some 65,000 compounds screened, about 450 (0.69%) were called active. The sample holds actives, similar compounds and a random draw of the others, so the mix is not that of the screen. A number with no mark means an inactive call.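 How the source made its calls: active means HER2 level under 5% of the carrier-only control; inconclusive means no clear call, values can overlap the other calls; inactive means the rest.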

The target of this assay is Receptor tyrosine-protein kinase erbB-2 (Homo sapiens) (UniProt P04626). The assay is described as follows: reducers of endogenous HER2 protein levels – SKBR-3 cells, AlphaScreen, 66K library, primary screen (AID 645).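 Further: 100% = DMSO carrier and 0% = 500 nM PU-H71 HSP90 inhibitor; lower value means stronger loss of Her2 protein.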 The conditions noted are these: SKBR-3 HER2 protein level, 18-24 h, at 10 µM, active compounds read low. In general terms: Bead proximity is the source of the signal in Alpha formats.
Sequence of Receptor tyrosine-protein kinase erbB-2 (Homo sapiens) (P04626 whole entry, looked up): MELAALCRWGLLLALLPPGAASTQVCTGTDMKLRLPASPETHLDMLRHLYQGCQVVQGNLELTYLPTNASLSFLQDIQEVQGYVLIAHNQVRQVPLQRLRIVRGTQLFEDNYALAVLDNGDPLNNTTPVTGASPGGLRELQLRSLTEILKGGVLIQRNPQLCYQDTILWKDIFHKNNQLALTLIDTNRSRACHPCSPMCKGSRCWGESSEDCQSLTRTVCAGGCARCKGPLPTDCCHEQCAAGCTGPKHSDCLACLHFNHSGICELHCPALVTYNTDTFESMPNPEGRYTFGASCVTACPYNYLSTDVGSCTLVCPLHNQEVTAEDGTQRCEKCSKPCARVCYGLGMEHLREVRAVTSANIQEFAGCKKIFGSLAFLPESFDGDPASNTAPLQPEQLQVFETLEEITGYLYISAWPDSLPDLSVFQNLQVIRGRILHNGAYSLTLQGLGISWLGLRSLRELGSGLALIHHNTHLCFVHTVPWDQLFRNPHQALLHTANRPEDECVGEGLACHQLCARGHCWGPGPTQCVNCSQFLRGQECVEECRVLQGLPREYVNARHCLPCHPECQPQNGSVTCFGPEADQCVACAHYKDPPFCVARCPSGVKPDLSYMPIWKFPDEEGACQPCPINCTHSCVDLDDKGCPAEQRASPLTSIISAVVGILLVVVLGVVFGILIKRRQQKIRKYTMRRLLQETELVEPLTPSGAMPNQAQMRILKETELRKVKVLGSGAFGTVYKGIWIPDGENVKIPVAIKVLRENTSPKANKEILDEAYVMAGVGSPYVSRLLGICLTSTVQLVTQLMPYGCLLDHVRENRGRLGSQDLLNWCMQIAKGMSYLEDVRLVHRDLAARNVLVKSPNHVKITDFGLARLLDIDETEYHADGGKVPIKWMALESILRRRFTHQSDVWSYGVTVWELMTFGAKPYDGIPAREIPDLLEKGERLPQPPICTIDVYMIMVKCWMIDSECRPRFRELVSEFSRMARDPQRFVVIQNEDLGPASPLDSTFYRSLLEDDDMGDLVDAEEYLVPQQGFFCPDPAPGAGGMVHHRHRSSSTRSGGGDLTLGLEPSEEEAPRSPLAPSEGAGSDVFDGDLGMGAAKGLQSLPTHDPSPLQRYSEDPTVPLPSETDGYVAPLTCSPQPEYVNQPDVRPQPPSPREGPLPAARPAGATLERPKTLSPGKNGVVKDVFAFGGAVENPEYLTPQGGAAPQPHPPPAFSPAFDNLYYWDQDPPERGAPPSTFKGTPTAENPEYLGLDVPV
Turning to `CCC(=NCCCO)c1c(O)n(-c2ccc(OC)cc2)c(=O)[nH]c1=O`, the HER2 level % of control was 92.7%.

As to `CC(=NCC1CCCO1)c1c(O)n(-c2ccccc2)c(=O)[nH]c1=O` (stereo not given), the HER2 level % of control is -16.3% (active).

On to `Cc1ccc(Cn2nnnc2CN2CCC(n3nnc4ccccc43)CC2)cc1`, for which the HER2 level % of control was 69.1%.

Take `CC(=O)N1CN2CN(C(C)=O)CC(C(=O)c3ccc(Br)cc3)(C2)C1`: the HER2 level % of control was 119%.

Consider `CC(=O)c1c(O)n(C2CCCCCC2)c(=O)[nH]c1=O`, for which the HER2 level % of control is 69.8%.
